From the supplement of paper PMC10849652
Of roughly 7,900 targets only a part is listed; those with a hit were picked by preference. About 0.6% of all pairs of compound and target were hits.

Compound: C1=CC=C2C(=C1)C3=NNC4=CC=CC(=C43)C2=O
Experiment: log2 fold change, soluble protein after heating vs DMSO (PISA); higher = thermal stabilisation; K562 cells, 10 uM, 30 min; active = over 0.2 and 3.5 SD of the protein, either way, in both replicates (recomputed)
Summary of the method: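 Soluble protein was defined as the supernatant after 21,000xg for 90 min. It came from K562 cells at 2×10^6 cells/mL given 10 μM compound for 30 min, heated in aliquots for 3 min across 48°C-58°C, pooled, and extracted in PBS with 0.5% NP-40 at 4°C, and was quantified by TMTpro 16plex LC-MS/MS with equalised channel sums. Thermal stability against control samples, from duplicates, is reported as log2 fold change.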

Chain of UniProt P43246 (P43246 whole entry, looked up): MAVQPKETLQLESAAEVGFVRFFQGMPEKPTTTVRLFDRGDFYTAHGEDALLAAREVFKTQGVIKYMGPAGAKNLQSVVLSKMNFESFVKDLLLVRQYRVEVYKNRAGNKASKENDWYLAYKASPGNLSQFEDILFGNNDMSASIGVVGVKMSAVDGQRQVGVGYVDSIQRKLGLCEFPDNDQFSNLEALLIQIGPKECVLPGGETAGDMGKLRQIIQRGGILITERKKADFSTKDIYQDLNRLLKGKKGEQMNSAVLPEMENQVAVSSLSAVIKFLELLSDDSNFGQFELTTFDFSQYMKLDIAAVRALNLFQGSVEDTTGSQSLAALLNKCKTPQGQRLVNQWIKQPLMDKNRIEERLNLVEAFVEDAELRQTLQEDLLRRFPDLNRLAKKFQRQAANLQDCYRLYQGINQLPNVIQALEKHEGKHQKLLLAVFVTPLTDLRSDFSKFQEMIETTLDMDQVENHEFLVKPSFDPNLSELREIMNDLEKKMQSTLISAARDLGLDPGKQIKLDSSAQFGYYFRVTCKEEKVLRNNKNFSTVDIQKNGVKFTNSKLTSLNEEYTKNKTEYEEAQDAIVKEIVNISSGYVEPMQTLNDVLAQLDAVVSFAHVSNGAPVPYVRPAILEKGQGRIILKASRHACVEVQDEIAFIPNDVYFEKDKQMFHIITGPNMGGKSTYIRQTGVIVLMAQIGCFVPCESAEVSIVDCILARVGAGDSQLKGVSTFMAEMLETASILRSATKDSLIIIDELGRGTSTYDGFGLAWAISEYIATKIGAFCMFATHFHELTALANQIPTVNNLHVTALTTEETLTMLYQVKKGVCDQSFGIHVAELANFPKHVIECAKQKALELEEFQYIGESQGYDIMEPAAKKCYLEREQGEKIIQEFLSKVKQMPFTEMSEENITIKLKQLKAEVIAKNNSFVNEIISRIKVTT
Chain of UniProt O60361 (O60361 whole entry, looked up): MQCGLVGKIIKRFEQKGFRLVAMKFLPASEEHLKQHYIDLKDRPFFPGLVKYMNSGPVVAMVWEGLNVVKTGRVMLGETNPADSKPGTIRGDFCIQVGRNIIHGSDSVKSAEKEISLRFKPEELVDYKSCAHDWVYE
Chain of UniProt P17568 (P17568 whole entry, looked up): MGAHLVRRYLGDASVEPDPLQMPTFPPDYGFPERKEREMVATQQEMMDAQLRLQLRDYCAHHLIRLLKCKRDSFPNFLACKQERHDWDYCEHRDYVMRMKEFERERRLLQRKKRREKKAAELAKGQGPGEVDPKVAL
Chain of UniProt Q9H3P2 (Q9H3P2 whole entry, looked up): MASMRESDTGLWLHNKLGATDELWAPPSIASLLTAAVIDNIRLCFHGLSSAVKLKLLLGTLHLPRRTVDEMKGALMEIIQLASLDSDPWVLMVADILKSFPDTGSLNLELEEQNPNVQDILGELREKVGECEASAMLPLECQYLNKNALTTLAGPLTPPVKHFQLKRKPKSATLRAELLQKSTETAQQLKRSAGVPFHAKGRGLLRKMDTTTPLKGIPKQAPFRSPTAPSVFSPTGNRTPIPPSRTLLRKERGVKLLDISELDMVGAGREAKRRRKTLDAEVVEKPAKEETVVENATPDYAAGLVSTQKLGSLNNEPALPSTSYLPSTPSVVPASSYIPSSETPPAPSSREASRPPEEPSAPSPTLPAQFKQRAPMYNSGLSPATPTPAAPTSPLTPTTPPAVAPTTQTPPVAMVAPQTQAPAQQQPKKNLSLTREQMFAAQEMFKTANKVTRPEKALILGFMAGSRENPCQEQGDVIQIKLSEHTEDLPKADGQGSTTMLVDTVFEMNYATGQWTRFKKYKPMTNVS
Chain of UniProt Q12769 (Q12769 whole entry, looked up): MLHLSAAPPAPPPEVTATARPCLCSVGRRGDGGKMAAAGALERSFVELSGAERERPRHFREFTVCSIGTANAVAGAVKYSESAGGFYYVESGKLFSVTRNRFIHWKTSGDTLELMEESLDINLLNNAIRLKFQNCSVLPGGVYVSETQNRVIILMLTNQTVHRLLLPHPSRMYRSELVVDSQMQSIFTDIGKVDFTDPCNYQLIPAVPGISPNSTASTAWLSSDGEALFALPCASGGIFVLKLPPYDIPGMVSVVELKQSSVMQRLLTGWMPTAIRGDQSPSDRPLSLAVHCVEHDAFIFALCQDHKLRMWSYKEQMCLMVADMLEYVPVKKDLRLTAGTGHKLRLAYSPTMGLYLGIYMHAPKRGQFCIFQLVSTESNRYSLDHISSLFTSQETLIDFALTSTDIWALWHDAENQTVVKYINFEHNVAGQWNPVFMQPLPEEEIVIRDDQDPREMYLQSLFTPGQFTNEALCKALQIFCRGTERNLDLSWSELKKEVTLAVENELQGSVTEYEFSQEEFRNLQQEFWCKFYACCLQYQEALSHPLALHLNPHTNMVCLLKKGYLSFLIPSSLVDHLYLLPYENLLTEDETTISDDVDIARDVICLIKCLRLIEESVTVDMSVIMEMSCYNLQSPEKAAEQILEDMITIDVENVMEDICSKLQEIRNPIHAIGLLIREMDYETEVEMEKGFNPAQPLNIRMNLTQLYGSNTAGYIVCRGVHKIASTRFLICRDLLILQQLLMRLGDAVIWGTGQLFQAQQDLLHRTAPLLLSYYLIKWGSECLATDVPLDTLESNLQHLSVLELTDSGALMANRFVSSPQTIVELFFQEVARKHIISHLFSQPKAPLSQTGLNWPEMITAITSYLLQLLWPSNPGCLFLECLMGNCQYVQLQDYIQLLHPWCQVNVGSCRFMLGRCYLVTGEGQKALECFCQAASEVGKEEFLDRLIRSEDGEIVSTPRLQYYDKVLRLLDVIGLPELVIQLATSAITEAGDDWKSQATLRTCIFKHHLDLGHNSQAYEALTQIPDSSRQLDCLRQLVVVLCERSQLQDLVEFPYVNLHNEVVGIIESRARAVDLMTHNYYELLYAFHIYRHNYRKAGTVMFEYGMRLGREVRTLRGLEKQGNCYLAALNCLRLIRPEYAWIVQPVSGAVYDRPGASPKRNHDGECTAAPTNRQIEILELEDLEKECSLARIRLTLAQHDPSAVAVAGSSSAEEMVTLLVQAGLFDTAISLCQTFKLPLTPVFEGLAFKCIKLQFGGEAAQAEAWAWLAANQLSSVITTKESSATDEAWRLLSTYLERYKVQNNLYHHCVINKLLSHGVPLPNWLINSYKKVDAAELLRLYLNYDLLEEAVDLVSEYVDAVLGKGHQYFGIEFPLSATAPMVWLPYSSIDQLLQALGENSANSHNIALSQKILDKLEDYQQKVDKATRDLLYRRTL
Chain of UniProt Q9Y2I1 (Q9Y2I1 whole entry, looked up): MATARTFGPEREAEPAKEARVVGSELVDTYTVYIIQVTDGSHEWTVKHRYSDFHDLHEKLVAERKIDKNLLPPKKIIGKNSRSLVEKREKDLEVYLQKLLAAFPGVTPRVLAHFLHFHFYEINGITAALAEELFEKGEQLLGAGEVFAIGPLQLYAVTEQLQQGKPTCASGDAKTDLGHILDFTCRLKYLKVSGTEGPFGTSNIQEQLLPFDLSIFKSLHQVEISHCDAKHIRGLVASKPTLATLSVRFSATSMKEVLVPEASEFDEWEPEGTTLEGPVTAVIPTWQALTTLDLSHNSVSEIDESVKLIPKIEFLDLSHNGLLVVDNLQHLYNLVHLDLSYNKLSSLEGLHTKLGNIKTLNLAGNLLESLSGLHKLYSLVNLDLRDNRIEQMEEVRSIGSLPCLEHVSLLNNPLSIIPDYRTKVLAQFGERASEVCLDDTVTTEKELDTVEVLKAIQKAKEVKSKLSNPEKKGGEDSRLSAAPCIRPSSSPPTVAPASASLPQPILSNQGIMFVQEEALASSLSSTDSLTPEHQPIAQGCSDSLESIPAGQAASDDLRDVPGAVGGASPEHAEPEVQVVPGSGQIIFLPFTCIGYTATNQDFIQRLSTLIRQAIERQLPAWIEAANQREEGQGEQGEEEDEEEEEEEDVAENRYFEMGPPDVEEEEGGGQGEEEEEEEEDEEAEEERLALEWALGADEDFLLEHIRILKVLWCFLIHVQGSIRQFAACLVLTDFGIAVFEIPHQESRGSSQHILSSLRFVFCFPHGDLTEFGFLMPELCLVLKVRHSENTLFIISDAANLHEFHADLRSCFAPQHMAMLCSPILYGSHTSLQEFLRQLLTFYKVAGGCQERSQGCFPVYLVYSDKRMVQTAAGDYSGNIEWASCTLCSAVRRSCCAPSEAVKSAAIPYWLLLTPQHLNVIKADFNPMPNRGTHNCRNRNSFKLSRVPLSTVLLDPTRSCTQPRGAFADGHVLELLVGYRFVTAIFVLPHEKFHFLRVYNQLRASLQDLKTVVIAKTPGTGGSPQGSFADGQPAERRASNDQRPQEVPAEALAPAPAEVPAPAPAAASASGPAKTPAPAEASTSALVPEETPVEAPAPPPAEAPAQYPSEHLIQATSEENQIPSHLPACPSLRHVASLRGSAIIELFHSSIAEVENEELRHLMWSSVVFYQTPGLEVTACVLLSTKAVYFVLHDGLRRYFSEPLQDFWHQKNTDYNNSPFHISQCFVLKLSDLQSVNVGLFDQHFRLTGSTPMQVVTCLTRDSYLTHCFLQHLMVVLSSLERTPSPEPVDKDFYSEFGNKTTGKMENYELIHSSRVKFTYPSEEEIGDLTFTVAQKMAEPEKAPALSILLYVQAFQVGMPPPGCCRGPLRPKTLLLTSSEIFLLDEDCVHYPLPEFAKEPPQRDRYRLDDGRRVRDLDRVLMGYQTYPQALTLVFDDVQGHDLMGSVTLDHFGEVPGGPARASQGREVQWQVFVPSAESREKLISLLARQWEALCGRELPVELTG
Chain of UniProt Q9BSU3 (Q9BSU3 whole entry, looked up): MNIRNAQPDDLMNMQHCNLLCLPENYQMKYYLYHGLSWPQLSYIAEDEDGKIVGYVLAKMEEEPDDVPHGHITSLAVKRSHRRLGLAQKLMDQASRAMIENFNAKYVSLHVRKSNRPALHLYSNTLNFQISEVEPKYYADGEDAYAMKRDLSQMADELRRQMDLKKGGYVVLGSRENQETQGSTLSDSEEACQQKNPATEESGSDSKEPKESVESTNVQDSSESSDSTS
Chain of UniProt Q86WQ0 (Q86WQ0 whole entry, looked up): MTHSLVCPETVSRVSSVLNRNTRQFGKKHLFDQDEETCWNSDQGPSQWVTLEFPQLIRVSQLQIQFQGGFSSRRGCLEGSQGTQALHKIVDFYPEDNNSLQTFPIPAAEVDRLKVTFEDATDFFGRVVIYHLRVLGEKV

log2 fold change, inactive:
NDUFB7 (UniProt P17568) -0.007
MRPL50 (UniProt Q8N5N7) 0.072
NOP58 (UniProt Q9Y2X3) -0.126
MRPS31 (UniProt Q92665) 0.064
NME7 (UniProt Q9Y5B8) 0.006
NUMBL (UniProt Q9Y6R0) 0.056
NME2P1 (UniProt O60361) 0.026
OTUD6B (UniProt Q8N6M0) 0.051
NDUFA4 (UniProt O00483) 0.011
NUP160 (UniProt Q12769) -0.091
MTHFS (UniProt P49914) 0.083
NELFB isoform 2 (UniProt Q8WX92) 0.01
NISCH (UniProt Q9Y2I1) -0.144
MRPS16 (UniProt Q9Y3D3) 0.044
NCAPH (UniProt Q15003) 0.02
NELFA (UniProt Q9H3P2) 0
MSL1 (UniProt Q68DK7) -0.026
MSH3 (UniProt P20585) -0.039
NRGN (UniProt Q92686) 0.105
NEU1 (UniProt Q99519) -0.011
NUCKS1 (UniProt Q9H1E3) 0.033
NMRAL1 (UniProt Q9HBL8) 0.273
MTOR (UniProt P42345) -0.004
NAA11 (UniProt Q9BSU3) -0.032
MRPS22 (UniProt P82650) 0.068
NOSIP (UniProt Q9Y314) -0.03
NR2C2AP isoform 2 (UniProt Q86WQ0) -0.134
OSTC (UniProt Q9NRP0) 0.048
NECTIN2 isoform 2 (UniProt Q92692) -0.034
MRPS6 (UniProt P82932) 0.079
MKRN2 (UniProt Q9H000) -0.052
MYO19 (UniProt Q96H55) 0.07
OTUD4 (UniProt Q01804) 0.038
MSH2 (UniProt P43246) 0.035
MINK1 (UniProt Q8N4C8) -0.203
MIS12 (UniProt Q9H081) -0.018
NA, A0A096LPI6 -0.004
MMS19 isoform 8 (UniProt Q96T76) 0.016
